Values joined by “and” are separate entries in the source; they are usually repeats but may differ in a detail not shown here. Identical values can stand only once. Inconclusive results are not listed. Active and inactive are the calls of the source. Calls follow the shape of the dose curve; as a rule, active = well fitted curve in the direction sought with a large enough effect; inconclusive = small, poorly fitted or top-dose-only effect, or another doubt; inactive = no such curve, though single readings can be large; an effect the other way counts as inactive or inconclusive.
Key:
CRL-7250 = normal cell line; assay: Cytotoxic Profiling of Annotated Libraries Using Quantitative High-Throughput Screening (AID 1296008); conditions: Five cell lines viability, CellTiter-Glo ATP luminescence, 48-72 h; max response: stronger effect = lower value; also: nearly all actives have a fitted effect of over 60% in size; as to max response: % is scaled to controls: 0 for no effect and ±100 for the full control effect
Method in brief: (§1)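 Compounds were pin-transferred onto cells and incubated 48 or 72 hr at 37 degree Celsius, 95% humidity. CellTiter-Glo was added, plates sat 10 min at room temperature, then ATP-coupled luminescence was imaged as the viability read-out.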

HEK293 = assay: as above; conditions: Five cell lines viability, CellTiter-Glo ATP luminescence, 48-72 h; max response: stronger effect = lower value
Method in brief: as §1

HaCat [1] = assay: as above; conditions: Five cell lines viability, CellTiter-Glo ATP luminescence, 48-72 h; max response: stronger effect = lower value
Method in brief: as §1

KB-3-1 = assay: as above; conditions: Five cell lines viability, CellTiter-Glo ATP luminescence, 48-72 h; max response: stronger effect = lower value
Method in brief: as §1

NIH3T3 [2] = assay: as above; conditions: Five cell lines viability, CellTiter-Glo ATP luminescence, 48-72 h; max response: stronger effect = lower value
Method in brief: as §1

MCC-13 = assay: qHTS assay to identify novel small-molecules to repurpose for Merkel cell carcinoma treatment (AID 1296009); conditions: MCC and control cell lines, CellTiter-Glo viability, 72 h; series mostly up to 46 µM; also: nearly all actives have a fitted effect of over 60% in size; also: potency is read from the fitted curve at half-maximal effect; as to activity change, negative = cytotoxicity: % is scaled to controls: 0 for no effect and ±100 for the full control effect
Method in brief: (§2)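 Luminescence from CellTiter-Glo, read 10 min after addition at room temperature, reported viability following a 72 hr, 37 degree celsius treatment with NPC or MIPE compounds in titration; values normalized to plate controls.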

MCC-26 = assay: as above; conditions: MCC and control cell lines, CellTiter-Glo viability, 72 h; series mostly up to 46 µM
Method in brief: as §2

MKL-1 = assay: as above; conditions: MCC and control cell lines, CellTiter-Glo viability, 72 h; series mostly up to 46 µM
Method in brief: as §2

C33A = assay: Primary qHTS to identify gynecologic anti-cancer compounds using libraries of approved drugs and bioactive compounds (AID 1345084); conditions: Gynecologic cancer cell panel viability, ATPlite luminescence, 48 h; series mostly up to 57.5 µM; also: % is scaled to controls: 0 for no effect and ±100 for the full control effect; nearly all actives have a fitted effect of over 55% in size
Method in brief: (§3)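 48 h compound exposure at 37 C, 5% CO2; five-point qHTS. ATPlite luminescence readout of cell ATP.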

CAOV3 = assay: as above; conditions: Gynecologic cancer cell panel viability, ATPlite luminescence, 48 h; series mostly up to 57.5 µM
Method in brief: as §3

TAB109 = assay: qHTS profiling for inhibitors of Plasmodium falciparum proliferation (AID 504749); also: nearly all actives have a fitted effect of over 60% in size; also: potency is read from the fitted curve at half-maximal effect; conditions: P. falciparum in erythrocytes, SYBR Green DNA, 72 h; series mostly up to 28.7 µM
Method in brief: (§4)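 Fluorescence of SYBR Green-bound parasite DNA, read at 485/535 nm, served as the growth measure. Infected erythrocytes were cultured with compound 72 h; artemisinin (0.29 uM) and DMSO wells defined the normalization range.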

TAB113 = assay: as above; conditions: P. falciparum in erythrocytes, SYBR Green DNA, 72 h; series mostly up to 28.7 µM
Method in brief: as §4

TAB165 = assay: as above; conditions: P. falciparum in erythrocytes, SYBR Green DNA, 72 h; series mostly up to 28.7 µM
Method in brief: as §4

W2 = assay: as above; conditions: P. falciparum in erythrocytes, SYBR Green DNA, 72 h; series mostly up to 28.7 µM
Method in brief: as §4

HACAT [3] = assay: qHTS assay to identify novel small-molecules to repurpose for Merkel cell carcinoma treatment (AID 1296009); conditions: MCC and control cell lines, CellTiter-Glo viability, 72 h; at 44.8 µM (top of the series) unless noted; also: nearly all actives have a fitted effect of over 60% in size; also: potency is read from the fitted curve at half-maximal effect; as to activity change, negative = cytotoxicity: % is scaled to controls: 0 for no effect and ±100 for the full control effect
Method in brief: as §2

HEK293T = assay: as above; conditions: MCC and control cell lines, CellTiter-Glo viability, 72 h; at 44.8 µM (top of the series) unless noted
Method in brief: as §2

MKL-2 = assay: as above; conditions: MCC and control cell lines, CellTiter-Glo viability, 72 h; series mostly up to 46 µM
Method in brief: as §2

NIH3T3 [4] = assay: as above; conditions: MCC and control cell lines, CellTiter-Glo viability, 72 h; at 44.8 µM (top of the series) unless noted
Method in brief: as §2

UISO = assay: as above; conditions: MCC and control cell lines, CellTiter-Glo viability, 72 h; series mostly up to 46 µM
Method in brief: as §2

WaGa = assay: as above; conditions: MCC and control cell lines, CellTiter-Glo viability, 72 h; series mostly up to 46 µM
Method in brief: as §2

CC1=C(CC(=O)O)c2cc(F)ccc2/C1=C\c1ccc(S(C)(=O)=O)cc1
inactive: max response (CRL-7250) -16.5% | max response (HEK293) -17.6% | max response (HaCat [1]) -12.4% | max response (KB-3-1) -9.19% | max response (NIH3T3 [2]) -5.99% | Potency (MCC-13) | Potency (MCC-26) | Potency (MKL-1) | Potency (C33A) | Potency (CAOV3)

Cc1c(Cl)cccc1Nc1ccccc1C(=O)O
active: Potency (W2) 9.53 µM
inactive: Potency (TAB109) | Potency (TAB113) | Potency (TAB165) | outcome (CRL-7250) | outcome (HEK293) | outcome (HaCat [1]) | outcome (NIH3T3 [2]) | outcome (HACAT [3]) | outcome (HEK293T) | Potency (MCC-13) | Potency (MCC-26) | Potency (MKL-1) | Potency (MKL-2) | outcome (NIH3T3 [4]) | Potency (UISO) | Potency (WaGa) | Potency (C33A) | Potency (CAOV3)

CCCCC(CC)COC(=O)c1ccccc1O (centres undefined)
inactive: Potency (TAB109) | Potency (TAB113) | Potency (TAB165) | Potency (W2) | max response (CRL-7250) -6.25% | outcome (HEK293) | outcome (HaCat [1]) | outcome (NIH3T3 [2]) | outcome (HACAT [3]) | outcome (HEK293T) | Potency (MCC-13) | Potency (MCC-26) | Potency (MKL-1) | Potency (MKL-2) | outcome (NIH3T3 [4]) | Potency (UISO) | Potency (WaGa) | Potency (C33A) | Potency (CAOV3)

COc1ccccc1O
inactive: Potency (TAB109) | Potency (TAB113) | Potency (TAB165) | Potency (W2) | max response (CRL-7250) 3.64% | max response (HEK293) -17.2% | max response (HaCat [1]) 3.89% | max response (NIH3T3 [2]) -2.65% | Potency (MCC-13) | Potency (MCC-26) | Potency (MKL-1) | Potency (MKL-2) | Potency (UISO) | Potency (WaGa) | Potency (C33A)

C[C@@H]1CC[C@@]2(OC1)O[C@H]1C[C@H]3[C@@H]4CC[C@H]5C[C@@H](O)CC[C@]5(C)[C@H]4CC(=O)[C@]3(C)[C@H]1[C@@H]2C
inactive: outcome (CRL-7250) | outcome (HEK293) | outcome (HaCat [1]) | outcome (NIH3T3 [2]) | outcome (HACAT [3]) inactive [at 4.96 µM] | outcome (HEK293T) inactive [at 4.96 µM] | activity change, negative = cytotoxicity (MCC-13) -5.49% [at 4.84 µM] | activity change, negative = cytotoxicity (MCC-26) 5.06% [at 4.84 µM] | activity change, negative = cytotoxicity (MKL-1) 7.37% [at 4.84 µM] | activity change, negative = cytotoxicity (MKL-2) 2.92% [at 4.84 µM] | outcome (NIH3T3 [4]) inactive [at 4.96 µM] | activity change, negative = cytotoxicity (WaGa) 17.9% [at 4.84 µM] | activity change, negative = cytotoxicity (C33A) -0.977% [at 6.55 µM]

C[C@H]1O[C@H](O[C@H]2[C@H](O)[C@@H](O)[C@@H](O[C@H]3[C@H](O)[C@@H](O)[C@H](O)O[C@@H]3CO)O[C@@H]2CO)[C@H](O)[C@@H](O)[C@@H]1N[C@H]1C=C(CO)[C@@H](O)[C@H](O)[C@H]1O
inactive: outcome (CRL-7250) | outcome (HEK293) | outcome (HaCat [1]) | outcome (NIH3T3 [2]) | outcome (HACAT [3]) | outcome (HEK293T) | Potency (MCC-13) | Potency (MCC-26) | Potency (MKL-1) | Potency (MKL-2) | outcome (NIH3T3 [4]) | Potency (UISO) | Potency (WaGa) | Potency (C33A) | Potency (CAOV3)

NC(=O)NNc1ccccc1
inactive: Potency (TAB109) | Potency (TAB113) | Potency (TAB165) | Potency (W2) | max response (CRL-7250) 2.83% | max response (HEK293) 0.574% | max response (HaCat [1]) -7.26% | max response (KB-3-1) 13.6% and -2.9% | max response (NIH3T3 [2]) -2.02% | Potency (MCC-13) | Potency (MCC-26) | Potency (MKL-1) | Potency (MKL-2) | Potency (UISO) | Potency (WaGa) | Potency (C33A)

COc1ccc(S(=O)(=O)Nc2nnc(CC(C)C)s2)cc1
inactive: Potency (TAB109) | Potency (TAB113) | Potency (TAB165) | Potency (W2) | max response (CRL-7250) 0.202% | max response (HEK293) -9.93% | max response (HaCat [1]) -5.69% | max response (KB-3-1) -8.69% and 6.78% | max response (NIH3T3 [2]) -3.07% | Potency (MCC-13) | Potency (MCC-26) | Potency (MKL-1) | Potency (MKL-2) | Potency (UISO) | Potency (WaGa) | Potency (C33A) | Potency (CAOV3)

C[C@]12CC[C@@H]3c4ccc(O)cc4CC[C@H]3[C@@H]1CCC2=O
inactive: outcome (CRL-7250) | outcome (HEK293) | max response (HaCat [1]) 3.4% | max response (NIH3T3 [2]) 0.542% | outcome (HEK293T) | Potency (MCC-13) | Potency (MCC-26) | Potency (MKL-1) | Potency (MKL-2) | Potency (UISO) | Potency (WaGa) | Potency (C33A) | Potency (CAOV3)

c1ccc2c(CC3=NCCN3)cccc2c1
inactive: max response (CRL-7250) -1.39% | outcome (HEK293) | max response (HaCat [1]) -1.06% | max response (NIH3T3 [2]) 1.32% | outcome (HEK293T) | Potency (MCC-13) | Potency (MCC-26) | Potency (MKL-1) | Potency (MKL-2) | Potency (UISO) | Potency (WaGa) | Potency (C33A) | Potency (CAOV3)

COC(=O)C1=C(C)NC(C)=C(C(=O)OC)C1c1ccccc1[N+](=O)[O-]
active: Potency (MKL-2) 23.7 µM
inactive: Potency (TAB109) | Potency (TAB113) | Potency (TAB165) | Potency (W2) | max response (CRL-7250) -7.51% | max response (HEK293) -14.4% | max response (HaCat [1]) -2.57% | Potency (MCC-13) | Potency (MCC-26) | Potency (C33A)

Oc1cn2c(n1)Nc1ccc(Cl)c(Cl)c1C2
inactive: Potency (TAB109) | Potency (TAB113) | Potency (TAB165) | Potency (W2) | outcome (CRL-7250) | outcome (HEK293) | outcome (HaCat [1]) | outcome (NIH3T3 [2]) | outcome (HACAT [3]) inactive [at 17.4 µM] | outcome (HEK293T) inactive [at 17.4 µM] | Potency (MCC-13) | Potency (MCC-26) | Potency (MKL-1) | Potency (MKL-2) | outcome (NIH3T3 [4]) inactive [at 17.4 µM] | Potency (UISO) | Potency (WaGa) | Potency (C33A)

Source: PubChem BioAssay (NCATS)
